PubChem BioAssay AID1159580 (chemical genetic matrix, 2015)
In all, about 5,500 compounds went through this assay and about 2,000 (36%) were called active. About 18% were inconclusive and are not listed. Cut-off read from the data, not from the text of the source: active = normalized growth mostly below about 0.91 (no sharp cut-off); inconclusive = no clear call, values can overlap the other calls; inactive = mostly above about 0.92. The list shows a part of the results.

Assay: chemical genetic growth profiling, strain panel (AID 1159580);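 note: tested at 20 µM; growth read once vehicle control cultures reached saturation at 30 °C; 1 = growth at the plate median or of vehicle wells; lower values mean less growth of the strain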
Conditions: growth OD

Measured: normalized growth

O=C(OC1Cc2c(O)cc(O)cc2OC1c1cc(O)c(O)c(O)c1-c1c(C2Oc3cc(O)cc(O)c3CC2OC(=O)c2cc(O)c(O)c(O)c2)cc(O)c(O)c1O)c1cc(O)c(O)c(O)c1 (stereo not given)
active: S. cerevisiae deletion strains, locus YLR262C, strain YPT6 (second series), hits give low values 0.766 | S. cerevisiae deletion strains, locus YLR357W, strain rsc2, hits give low values 0.807 | S. cerevisiae deletion strains, locus YMR058W, strain fet3, hits give low values 0.338 | S. cerevisiae deletion strains, locus YMR231W, strain pep5, hits give low values 0.762 | S. cerevisiae deletion strains, locus YNL209W, strain ssb2, hits give low values 0.735 | S. cerevisiae deletion strains, locus YOR106W, strain vam3, hits give low values 0.648 | S. cerevisiae deletion strains, locus YPL051W, strain arl3, hits give low values 0.82
inactive: S. cerevisiae deletion strains, locus YJL187C, strain SWE1 (second series), hits give low values 1.01 | S. cerevisiae deletion strains, locus YJR043C, strain POL32, hits give low values 1.06 | S. cerevisiae deletion strains, locus YKL009W, strain mrt4, hits give low values 0.953 | S. cerevisiae deletion strains, locus YKL068W, hits give low values 1 | S. cerevisiae deletion strains, locus YKL085W, strain MDH1 (second series), hits give low values 0.991 | S. cerevisiae deletion strains, locus YKL085W, strain MDH1, hits give low values 0.991 | S. cerevisiae deletion strains, locus YKL160W, strain elf1, hits give low values 1 | S. cerevisiae deletion strains, locus YKL190W, strain CNB1, hits give low values 1 | S. cerevisiae deletion strains, locus YKR001C, strain vps1, hits give low values 0.961 | S. cerevisiae deletion strains, locus YKR026C, strain gcn3, hits give low values 1.02 | S. cerevisiae deletion strains, locus YKR091W, strain srl3, hits give low values 1.02 | S. cerevisiae deletion strains, locus YLL001W, strain dnm1, hits give low values 1.02 | S. cerevisiae deletion strains, locus YLL026W, hits give low values 1.02 | S. cerevisiae deletion strains, locus YLL041C, strain sdh2, hits give low values 1 | S. cerevisiae deletion strains, locus YLR027C, strain aat2, hits give low values 1.01 | S. cerevisiae deletion strains, locus YLR039C, strain RIC1, hits give low values 1.04 | S. cerevisiae deletion strains, locus YLR058C, strain SHM2, hits give low values 1.01 | S. cerevisiae deletion strains, locus YLR102C, strain apc9, hits give low values 0.988 | S. cerevisiae deletion strains, locus YLR221C, strain rsa3, hits give low values 0.995 | S. cerevisiae deletion strains, locus YLR258W, strain gsy2, hits give low values 0.993 | S. cerevisiae deletion strains, locus YLR262C, strain YPT6, hits give low values 0.99 | S. cerevisiae deletion strains, locus YLR268W, strain sec22, hits give low values 0.993 | S. cerevisiae deletion strains, locus YLR320W, strain mms22, hits give low values 0.981 | S. cerevisiae deletion strains, locus YLR330W, strain CHS5, hits give low values 0.993 | S. cerevisiae deletion strains, locus YLR342W, strain FKS1 (second series), hits give low values 1.1 | S. cerevisiae deletion strains, locus YLR342W, strain FKS1, hits give low values 0.98 | S. cerevisiae deletion strains, locus YLR370C, strain arc18, hits give low values 1.01 | S. cerevisiae deletion strains, locus YLR371W, strain rom2, hits give low values 0.979 | S. cerevisiae deletion strains, locus YLR384C, strain iki3, hits give low values 1 | S. cerevisiae deletion strains, locus YLR418C, strain cdc73, hits give low values 0.931 | S. cerevisiae deletion strains, locus YML016C, strain PPZ1, hits give low values 1.03 | S. cerevisiae deletion strains, locus YML032C, strain rad52, hits give low values 0.99 | S. cerevisiae deletion strains, locus YML120C, strain ndi1, hits give low values 1 | S. cerevisiae deletion strains, locus YML124C, strain tub3, hits give low values 0.992 | S. cerevisiae deletion strains, locus YMR078C, strain ctf18, hits give low values 0.981 | S. cerevisiae deletion strains, locus YMR125W, strain sto1, hits give low values 1.04 | S. cerevisiae deletion strains, locus YMR129W, hits give low values 1.02 | S. cerevisiae deletion strains, locus YMR205C, strain PFK2, hits give low values 0.974 | S. cerevisiae deletion strains, locus YMR223W, strain ubp8, hits give low values 0.995 | S. cerevisiae deletion strains, locus YMR307W, strain GAS1, hits give low values 1.08 | S. cerevisiae deletion strains, locus YNL067W, strain RPL9B, hits give low values 0.984 | S. cerevisiae deletion strains, locus YNL071W, strain lat1, hits give low values 1.02 | S. cerevisiae deletion strains, locus YNL153C, strain GIM3, hits give low values 1 | S. cerevisiae deletion strains, locus YNL233W, strain BNI4, hits give low values 0.964 | S. cerevisiae deletion strains, locus YNL248C, strain rpa49, hits give low values 1.01 | S. cerevisiae deletion strains, locus YNL250W, strain rad50, hits give low values 0.968 | S. cerevisiae deletion strains, locus YNL271C, strain bni1, hits give low values 0.964 | S. cerevisiae deletion strains, locus YNL298W, strain CLA4, hits give low values 0.979 | S. cerevisiae deletion strains, locus YNL307C, strain MCK1, hits give low values 0.979 | S. cerevisiae deletion strains, locus YNL322C, strain KRE1 (second series), hits give low values 1.05 | S. cerevisiae deletion strains, locus YNL322C, strain KRE1, hits give low values 0.998 | S. cerevisiae deletion strains, locus YNR049C, strain mso1, hits give low values 1.02 | S. cerevisiae deletion strains, locus YNR052C, strain pop2, hits give low values 0.969 | S. cerevisiae deletion strains, locus YOL006C, strain TOP1, hits give low values 0.885 | S. cerevisiae deletion strains, locus YOL012C, strain htz1 1.2 | S. cerevisiae deletion strains, locus YOL147C, strain pex11, hits give low values 0.987 | S. cerevisiae deletion strains, locus YOR001W, strain rrp6, hits give low values 0.997 | S. cerevisiae deletion strains, locus YOR061W, strain CKA2, hits give low values 1.03 | S. cerevisiae deletion strains, locus YOR069W, strain VPS5, hits give low values 1.02 | S. cerevisiae deletion strains, locus YOR070C, strain gyp1, hits give low values 0.975 | S. cerevisiae deletion strains, locus YOR080W, strain dia2, hits give low values 1.02 | S. cerevisiae deletion strains, locus YOR083W, strain WHI5, hits give low values 0.976 | S. cerevisiae deletion strains, locus YOR136W, strain idh2, hits give low values 0.972 | S. cerevisiae deletion strains, locus YOR144C, strain elg1, hits give low values 0.999 | S. cerevisiae deletion strains, locus YOR184W, strain ser1, hits give low values 0.982 | S. cerevisiae deletion strains, locus YOR265W, strain rbl2, hits give low values 0.984 | S. cerevisiae deletion strains, locus YOR270C, strain vph1, hits give low values 0.835 | S. cerevisiae deletion strains, locus YOR290C, strain snf2, hits give low values 0.985 | S. cerevisiae deletion strains, locus YOR316C, strain cot1, hits give low values 1 | S. cerevisiae deletion strains, locus YPL078C, strain atp4, hits give low values 1.01 | S. cerevisiae deletion strains, locus YPL106C, strain sse1, hits give low values 0.893 | S. cerevisiae deletion strains, locus YPL240C, strain hsp82, hits give low values 1.02 | S. cerevisiae deletion strains, locus YPR119W, strain clb2, hits give low values 0.999 | S. cerevisiae deletion strains, locus YPR141C, strain kar3, hits give low values 0.964 | S. cerevisiae deletion strains, locus YPR163C, strain tif3, hits give low values 0.987 | S. cerevisiae deletion strains, locus YPR167C, strain met16, hits give low values 0.986 | S. cerevisiae deletion strains, strain wtn01, hits give low values 0.994 | S. cerevisiae strains, strain wild type, hits give low values 1.01
